Compound activity as filed in PubChem BioAssay.
This is a sample that favours compounds with a hit; in the whole collection about 4.1% have one here.
LEDGF integ inh = blocks HIV-1 LEDGF/p75-dependent DNA integration. TR-FRET IN-LEDGF/p75 DNA integration, Eu/Cy5. inhibition, % at 3.7 µM. hit rate 0.64% among 370,000;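 active means inhibition above the screen-wide mean plus 3 SD, cut at about 13% in these data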;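 further: signal is the Cy5 over europium emission ratio at 671 and 618 nm; 0% = plate median of compound wells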
rCAG RNA binder = binds r(CAG) RNA repeats | r(CAG) RNA repeat, TO-PRO-1 dye displacement fluorescence | inhibition, % at 3 µM | hit rate 1.3% among 370,000;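 active means inhibition above the plate cutoff, the mean of all test compounds on that plate plus 3 SD, cut at about 35% in these data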;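 further: 0% = DMSO alone and 100% = 100 µM mitoxantrone as full dye displacement; higher means more dye released from RNA so lower well fluorescence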
UHRF1 MBD2 ctr = blocks human UHRF1 binding to methylated DNA. hit rate 0.75% among 370,000. UHRF1 binding to methylated oligo, TR-FRET. Q96T88. inhibition, % at 4.4 µM; in the data active means inhibition above about 21%;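 further: UHRF1 SRA domain binding a hemimethylated CpG hairpin DNA probe; 0% = median of test compound wells and 100% = reference inhibitor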
Target sequence (Q96T88 whole entry, looked up, the tested form may be a part): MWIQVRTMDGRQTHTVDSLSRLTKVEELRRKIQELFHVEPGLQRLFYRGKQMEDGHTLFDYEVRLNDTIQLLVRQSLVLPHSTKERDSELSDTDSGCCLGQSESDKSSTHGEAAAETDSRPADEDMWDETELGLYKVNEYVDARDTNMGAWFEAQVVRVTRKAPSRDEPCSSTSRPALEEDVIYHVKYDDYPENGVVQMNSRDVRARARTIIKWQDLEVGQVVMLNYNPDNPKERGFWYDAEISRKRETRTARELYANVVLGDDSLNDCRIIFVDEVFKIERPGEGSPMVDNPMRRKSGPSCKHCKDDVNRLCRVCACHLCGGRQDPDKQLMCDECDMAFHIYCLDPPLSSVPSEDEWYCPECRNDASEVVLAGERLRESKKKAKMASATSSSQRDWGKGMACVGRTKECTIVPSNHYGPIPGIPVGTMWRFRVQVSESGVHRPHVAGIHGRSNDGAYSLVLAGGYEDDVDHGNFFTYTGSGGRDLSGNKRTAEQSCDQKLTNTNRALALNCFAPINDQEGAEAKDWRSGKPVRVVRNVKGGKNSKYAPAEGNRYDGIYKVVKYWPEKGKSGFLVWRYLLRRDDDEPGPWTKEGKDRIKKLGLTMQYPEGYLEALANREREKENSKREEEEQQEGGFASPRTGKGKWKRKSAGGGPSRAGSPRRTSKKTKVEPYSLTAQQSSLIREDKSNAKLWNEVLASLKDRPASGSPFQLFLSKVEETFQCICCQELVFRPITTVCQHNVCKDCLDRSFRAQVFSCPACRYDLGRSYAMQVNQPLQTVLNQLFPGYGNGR
MBD2 DNA inh = MBD2-methylated oligo binding inhibition | inhibition, % at 4.4 µM | TR-FRET, MBD2 binding to methylated oligonucleotide | AID 686964 | hit rate 0.31% among 370,000 | Q9UBB5; in the data active means inhibition above about 13%
PRMT1 inh = blocks human protein arginine methyltransferase 1; Q99873; recombinant PRMT1, activity-based probe fluorescence polarization; inhibition, % at 2.79 µM; hit rate 1.3% among 370,000;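 active means inhibition above about 21% made by adding two undisclosed values, limit read from the data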
ABHD5-PLIN5 inh = inhibitors of human ABHD5-perilipin-5 interaction; Split G. princeps luciferase complementation, luminescence, 4 h; hit rate 0.78% among 360,000; inhibition, % at 4 µM; Q00G26+Q8WTS1;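 active means inhibition above the mean inhibition across every tested compound plus 3 SD, cut at about 22% in these data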;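 further: 0% = DMSO only wells and the 100% control is not disclosed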
PRMT1 confirm = PRMT1 (human) inhibition, FP confirmation; shares compounds with PRMT1 inh; recombinant His-PRMT1, activity-based probe fluorescence polarization; inhibition, % at 2.79 µM; hit rate 42% among 3,300; AID 687036;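 active means mean inhibition across replicates above the hit cutoff derived for the earlier primary screen, cut at about 22% in these data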
The depositor's hits bear a star; i = inactive; . = not tested or not shown.

SMILES	LEDGF integ inh	rCAG RNA binder	UHRF1 MBD2 ctr	MBD2 DNA inh	PRMT1 inh	ABHD5-PLIN5 inh	PRMT1 confirm
Oc1cc2c(cc1O)[C@H]1c3ccc(O)c(O)c3OC[C@@]1(O)C2	82.7*	1.6	6.2	3.8	43.0*	10.4	38.2*
COCCCn1c(=NC(=O)c2ccccc2)c(C#N)cc2c(=O)n3cccc(C)c3nc21	1.9	-9.4	2.8	3.8	31.2*	6.0	-4.7
O=C(O)c1ccccc1SC1CC(=O)N(c2cccc3ccccc23)C1=O (centres undefined)	4.0	9.8	1.8	-4.4	84.4*	6.7	50.6*
O=C(O)CCCN1C(=O)/C(=C\c2ccc(-c3nc4ccccc4s3)o2)SC1=S	0.3	27.2	8.2	-3.2	49.2*	-4.7	12.4
C=CC[C@@]1(c2ccccc2)Oc2ccccc2-c2nc3ccccc3nc21	1.1	4.2	-0.1	3.1	0.2	.	.
COC(=O)c1cc(NC(=O)NC2CCCCN(Cc3ccc(Cl)cc3)C2=O)cc(C(=O)OC)c1 (centres undefined)	7.2	7.8	-1.1	-2.9	-8.3	.	.
CCOC(=O)C1CCCN(C2CC(=O)N(c3cccc(C)c3)C2=O)C1 (centres undefined)	-0.6	-1.2	-2.2	7.6	63.1*	2.7	9.6
Cc1ccc(NC(=S)NCC23C=CC(O2)C2C(=O)N(c4ccc(C)cc4)C(=O)C23)cc1 (centres undefined)	0.3	3.0	6.8	3.1	91.4*	15.3	50.4*
O=C(CCNc1ccc(F)cc1)c1cc2ccccc2o1	-3.1	-0.6	3.9	4.8	49.0*	0.0	41.7*
N#Cc1c(-c2ccccc2)nc(SCC(=O)Nc2ccccc2)[nH]c1=O	4.6	29.1	-3.0	2.9	2.1	1.7	.
CCc1c(C(C)S(=O)(=O)c2ccc(C)cc2)[nH]c(=O)n1-c1ccc(C)cc1 (centres undefined)	-1.3	3.5	2.4	3.3	33.8*	2.7	14.4
CC(C(=O)NCC(=O)Nc1ccc(F)c(F)c1F)N1CCN(c2ccc(O)cc2)CC1 (centres undefined)	5.0	6.2	0.9	-1.1	28.1*	4.4	8.5
COc1ccc(CN(CCN2CCOCC2)C(=O)c2ccc(F)cc2Cl)cc1OC	1.7	5.1	2.8	5.3	5.6	.	.
O=C1CCCN1CCC1CCN(C2CC(=O)N(c3ccc(Cl)cc3)C2=O)CC1 (centres undefined)	-0.9	-2.7	-2.1	-1.4	50.4*	17.8	9.1
Cn1c(=O)c2c([nH]c(=S)n2CCCc2ccccc2)n(C)c1=O	1.8	0.2	-3.6	-2.4	40.9*	-9.7	64.2*
CCCOc1cccc(C2C(C(=O)c3ccco3)=C(O)C(=O)N2c2nnc(C)s2)c1 (centres undefined)	6.7	3.7	-8.3	-8.8	32.4*	-9.2	10.3
Cc1oc2c(c(C)cc3oc(=O)c(CC(=O)N[C@H](C(=O)O)C(C)C)c(C)c32)c1C	2.5	22.0	-2.9	-4.5	-0.1	4.2	.
O=C(CSC1=NS(=O)(=O)c2cc(F)ccc2N1)Nc1ccc(F)cc1	-3.2	23.7	-2.2	-1.9	-0.3	-0.4	.
COc1ccccc1CCn1cnc(-c2cccc(F)c2)c1C(C)C	0.9	0.4	-0.7	1.7	1.4	.	.
CCOc1ccc(CNC(=O)c2ccc3c(c2)N(CC)CCS3)cc1	-1.8	7.0	0.7	2.1	25.3*	-3.2	-1.3
O=C(N[C@H](C(=O)N1CCC[C@H]1C(=O)NCCc1ccccc1Cl)c1ccccc1)c1cccs1	2.6	-0.3	-1.1	-3.5	1.2	.	.
COc1ccc(/C=N/Nc2ccc(C(=O)O)cc2)cc1Br	3.7	12.1	1.2	-3.2	4.5	-2.1	.
Cc1ccc(NC(=O)CSc2nc(O)cc(=O)n2C)cc1	-1.7	17.7	-0.7	-1.9	3.2	0.7	.
O=C1CC(N2CCC(O)(c3ccc(Cl)cc3)CC2)C(=O)N1Cc1ccc(N2CCCC2=O)cc1 (centres undefined)	0.2	-6.8	-3.9	-3.2	63.0*	7.2	4.4
Cc1ccc(/C=C2\CC(C)CC3=C2NC(=S)NC3c2ccc(C)cc2)cc1 (centres undefined)	0.4	11.7	-1.0	5.2	38.0*	5.1	30.2*
SMILES	LEDGF integ inh	rCAG RNA binder	UHRF1 MBD2 ctr	MBD2 DNA inh	PRMT1 inh	ABHD5-PLIN5 inh	PRMT1 confirm
CCCOc1ccc(N2C(=O)CC(SCC(N)C(=O)OCC)C2=O)cc1 (centres undefined)	-1.7	-4.6	0.2	2.0	27.1*	-2.5	23.4*
O=C(OCC#CCSc1nnc(-c2cccc3ccccc23)o1)c1ccsc1	7.7	.	-1.2	-1.2	-1.1	.	.
S=C(Nc1ccccn1)c1ccccn1	-1.4	-3.2	2.0	2.8	32.4*	-11.0	7.7
COc1cc(/C=N/N=C2\CC3CCC2(C)C3(C)C)ccc1O (centres undefined)	-3.2	-8.3	-3.8	0.1	-1.0	-3.9	.
O=C(CC(Nc1ccc(F)cc1)C(=O)OCC(=O)c1cccs1)c1ccccc1 (centres undefined)	0.2	2.6	-0.2	0.6	29.4*	7.8	11.6
Cc1ccc(S(=O)(=O)NCC23C=CC(O2)C2C(=O)N(c4ccccc4)C(=O)C23)cc1 (centres undefined)	-2.2	-0.7	-0.5	3.7	80.9*	15.1	11.0
Cc1ccc(C2C(C(=O)c3cccs3)=C(O)C(=O)N2c2nnc(C)s2)cc1 (centres undefined)	2.5	-44.1	-30.5	-9.0	69.5*	9.7	36.0*
CC(C)(C)OC(=O)N1CCC2CCN(S(C)(=O)=O)CC21 (centres undefined)	-2.2	0.3	0.9	7.1	6.5	.	.
N#CC1=C(N)SC(N)=C(C#N)C1C1C=CCCC1 (centres undefined)	-4.4	-0.5	3.5	-0.7	35.5*	-11.6	1.9
CCc1[nH]c(=O)[nH]c1C(C)S(=O)(=O)c1ccc(C)cc1 (centres undefined)	2.9	2.0	-0.7	-3.3	42.7*	22.0	33.8*
CN(C)c1ccc(/C=C/C(=O)c2ccc3c(c2)OCO3)cc1	1.1	4.5	-4.0	-6.9	-12.9	-0.9	.
O=C(Nc1ccc2[nH]ccc2c1)c1cc(-c2ccc(Cl)cc2)nc2ccccc12	-1.5	20.6	0.7	2.1	8.7	.	.
C=CCOc1cccc(C2C(C(=O)c3ccc(C)o3)=C(O)C(=O)N2c2nccs2)c1 (centres undefined)	3.6	1.2	-2.8	-4.3	62.5*	-12.1	38.0*
CSc1ccc(C2C(C(=O)c3ccco3)=C(O)C(=O)N2c2nnc(SC)s2)cc1 (centres undefined)	0.8	16.9	-12.8	-12.9	65.3*	-12.3	33.9*
COC(=O)C1=C(C)N(C)C(=NCc2ccccc2)NC1c1ccccc1C(F)(F)F (centres undefined)	0.7	5.0	-1.5	0.9	2.8	.	.
COc1cccc(-c2nnc3sc(-c4ccccn4)nn23)c1	2.4	11.2	-2.7	5.7	1.9	-0.9	.
Cc1nn(-c2ccccc2)c2sc(C(=O)NCCc3ccc(Cl)cc3)cc12	0.7	8.7	-1.9	0.8	2.5	.	.
c1ccc([C@H]2CN3C(=N2)Sc2ccccc23)cc1	0.4	7.9	2.2	0.3	28.9*	-4.0	20.3
O=C(Nc1nnc(S(=O)(=O)Cc2ccc(F)cc2)s1)c1ccccc1F	-0.7	17.9	-0.1	-0.2	2.5	5.0	.
